Records with an inconclusive call do not appear. A call without a number means that no potency is given here. Active and inactive are the calls of the source. Unless noted, the call rests on the fitted dose curve; in most records, active means well fitted curve in the direction sought with a large enough effect; inconclusive means small, poorly fitted or top-dose-only effect, or another doubt; inactive means no such curve, though single readings can be large; an effect the other way counts as inactive or inconclusive.
Legend:
[1] = Confirmation and Secondary Assay for Modulators of Hemoglobin Beta Chain Splicing at IVS2 654 locus (AID 910);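 further: HeLa cells stably carrying EGFP split by mutant beta-globin IVS2-654 intron; per-well total GFP intensity by laser scanning cytometry after 2-day treatment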
How it was run: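 Readout: per-well total peak green fluorescence (488 nm ex, 500–520 nm em) from objects 5–250 µm, reflecting correct splicing of an EGFP-654 reporter. Compounds were applied for 2 days at 37 °C to overnight-plated HeLa EGFP-654 cells; controls were DMSO and 500 nM IVS2-654 PNA.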

[2] = qHTS Assay for Identification of Small Molecule Agonists for Thrombopoietin (TPO) Signaling Pathway (AID 917)
How it was run: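 First, Ba/F3 cells with human TPO receptor were held overnight without IL-3. Next, compounds and TPO (26 pM final) were added. After 24 hrs at 37 C, luciferase detection reagent was added and luminescence measured following 10 min at room temperature.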

[3] = Confirmation and Secondary Assay for Modulators of Hemoglobin Beta Chain Splicing at IVS2 705 locus (AID 930);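 further: HeLa cells stably expressing the EGFP-705 splicing reporter; GFP fluorescence per well restored by corrected splicing of the IVS2-705 intron in EGFP; series mostly up to about 46 µM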
How it was run: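 Secondary splice-site specificity test uses HeLa expressing CMV-driven EGFP interrupted by IVS2-705; cells were treated 2 days at 37C with 500 nM antisense PNA as positive control.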

[4] = biological target: Muscarinic acetylcholine receptor M1 (Rattus norvegicus) (UniProt P08482); assay: qHTS Assay for Antagonists of Acetylcholine Muscarinic M1 Receptor: Kinetic Measurement of Intracellular Calcium Response (AID 943);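 further: Fluo-4 calcium signal as peak divided by basal fluorescence over 4 min; series mostly up to about 35 µM; nearly all actives have a fitted effect of over 75% in size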
Sequence of Muscarinic acetylcholine receptor M1 (Rattus norvegicus) (P08482 whole entry, looked up): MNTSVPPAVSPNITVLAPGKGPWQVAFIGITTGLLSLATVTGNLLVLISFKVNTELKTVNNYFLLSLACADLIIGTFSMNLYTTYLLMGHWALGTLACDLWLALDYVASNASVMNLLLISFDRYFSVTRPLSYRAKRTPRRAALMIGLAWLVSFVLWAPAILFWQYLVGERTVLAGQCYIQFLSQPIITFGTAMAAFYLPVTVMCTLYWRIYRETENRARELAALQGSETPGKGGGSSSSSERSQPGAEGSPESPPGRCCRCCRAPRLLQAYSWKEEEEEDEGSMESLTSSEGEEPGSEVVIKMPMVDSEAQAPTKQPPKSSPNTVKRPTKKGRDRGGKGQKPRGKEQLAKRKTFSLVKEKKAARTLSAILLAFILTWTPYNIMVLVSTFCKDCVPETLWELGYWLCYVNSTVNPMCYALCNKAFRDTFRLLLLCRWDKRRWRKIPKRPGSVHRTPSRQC
How it was run: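 Read-out: peak over basal Fluo-4 fluorescence, kinetic at 1 Hz for 4 min after EC80 carbachol (100 nM final). Rat M1-CHO cells, dye loaded 1 h at 37C, compound added 10 min before agonist.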

[5] = biological target: Muscarinic acetylcholine receptor M1 (Rattus norvegicus) (UniProt P08482); assay: qHTS Assay for Antagonists of Acetylcholine Muscarinic M1 Receptor: Measurement of IP-One Response (AID 944); further: nearly all actives have a fitted effect of over 75% in size
How it was run: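 Read-out: HTRF competition between d2-IP1 and Eu-cryptate anti-IP1 antibody, emission 620 and 665 nm. Stimulus was carbachol, EC80 (200 nM), for 30 min in M1-CHO cells (rat receptor), after 10 min compound pre-treatment.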

[6] = biological target: Pyruvate kinase (Leishmania mexicana) (UniProt Q27686); assay: qHTS Validation Assay for Inhibitors of Leishmania Mexicana Pyruvate Kinase (AID 945)
Sequence of Pyruvate kinase (Leishmania mexicana) (Q27686 2-499 E452W): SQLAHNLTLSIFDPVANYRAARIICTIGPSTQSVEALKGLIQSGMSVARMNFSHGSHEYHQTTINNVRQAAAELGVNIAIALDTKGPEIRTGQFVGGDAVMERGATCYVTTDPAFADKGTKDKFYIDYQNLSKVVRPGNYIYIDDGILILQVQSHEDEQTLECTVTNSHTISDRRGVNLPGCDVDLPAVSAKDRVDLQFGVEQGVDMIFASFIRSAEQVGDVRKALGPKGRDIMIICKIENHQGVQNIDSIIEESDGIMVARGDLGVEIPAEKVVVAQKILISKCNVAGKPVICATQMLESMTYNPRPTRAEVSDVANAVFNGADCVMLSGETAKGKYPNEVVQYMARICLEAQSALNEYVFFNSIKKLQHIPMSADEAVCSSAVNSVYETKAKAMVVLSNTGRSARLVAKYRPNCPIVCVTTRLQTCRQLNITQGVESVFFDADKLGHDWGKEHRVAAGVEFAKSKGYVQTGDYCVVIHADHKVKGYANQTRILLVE
How it was run: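 Read-out: luminescence from PKLight stop/detection reagent, data normalized to DMSO. Reaction: 0.2 nM E451W LmPYK, 0.5 mM PEP, 0.1 mM ADP, pH 7.2, 1 h room temperature.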

[7] = biological target: Pyruvate kinase PKM (Homo sapiens) (UniProt P14618); assay: qHTS Assay for Activators of Human Muscle Pyruvate Kinase (AID 954; active means well fitted curve in the direction sought with a large enough effect, not every such curve was filed as active)
Sequence of Pyruvate kinase PKM (Homo sapiens) (P14618 whole entry, looked up): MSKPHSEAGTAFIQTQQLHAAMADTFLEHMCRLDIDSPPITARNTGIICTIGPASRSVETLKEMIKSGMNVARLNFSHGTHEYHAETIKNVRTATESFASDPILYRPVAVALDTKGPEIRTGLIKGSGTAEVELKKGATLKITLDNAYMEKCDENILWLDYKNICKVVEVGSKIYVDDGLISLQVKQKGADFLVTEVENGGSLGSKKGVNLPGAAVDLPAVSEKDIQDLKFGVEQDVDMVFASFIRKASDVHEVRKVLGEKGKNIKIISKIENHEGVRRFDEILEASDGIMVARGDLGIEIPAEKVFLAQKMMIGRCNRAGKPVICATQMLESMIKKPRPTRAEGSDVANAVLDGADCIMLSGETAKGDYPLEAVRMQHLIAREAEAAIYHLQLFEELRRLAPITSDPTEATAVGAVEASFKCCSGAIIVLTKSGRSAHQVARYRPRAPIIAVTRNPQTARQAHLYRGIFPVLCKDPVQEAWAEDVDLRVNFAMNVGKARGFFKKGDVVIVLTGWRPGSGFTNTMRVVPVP
How it was run: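 Screening used highly purified human pyruvate kinase M2 under submaximal activity, with PEP at its Km and ADP below Km. After an hour at room temperature, ATP was read by luciferase luminescence.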

[8] = biological target: Cytochrome P450 2C19 (Homo sapiens) (UniProt P33261); assay: qHTS Assay for Inhibitors and Substrates of Cytochrome P450 2C19 (AID 899); further: potency means the concentration at half of the fitted maximal effect; nearly all actives have a fitted effect of over 60% in size
Sequence of Cytochrome P450 2C19 (Homo sapiens) (P33261 whole entry, looked up): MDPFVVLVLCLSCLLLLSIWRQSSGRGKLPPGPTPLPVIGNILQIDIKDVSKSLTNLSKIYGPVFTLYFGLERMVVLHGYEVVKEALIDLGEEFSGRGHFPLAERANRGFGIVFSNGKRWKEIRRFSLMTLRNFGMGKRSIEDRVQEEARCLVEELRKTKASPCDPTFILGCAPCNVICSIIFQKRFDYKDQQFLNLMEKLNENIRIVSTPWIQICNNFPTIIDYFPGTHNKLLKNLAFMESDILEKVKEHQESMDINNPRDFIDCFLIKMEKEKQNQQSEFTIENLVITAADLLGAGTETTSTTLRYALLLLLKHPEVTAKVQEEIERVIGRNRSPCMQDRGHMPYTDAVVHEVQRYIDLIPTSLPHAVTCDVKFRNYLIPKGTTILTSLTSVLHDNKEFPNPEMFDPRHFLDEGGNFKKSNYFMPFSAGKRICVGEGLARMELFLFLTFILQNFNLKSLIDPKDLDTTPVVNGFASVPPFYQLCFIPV
How it was run: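 Luminescence readout of luciferin formed from 10uM Luciferin-H EGE (KM level) by 5 nM CYP2C19 in 50mM KPO4. 60 min NADPH-driven reaction at 37C after 10 min compound preincubation; data scaled to 57uM ketoconazole inhibition.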

[9] = qHTS Assay for Identification of Small Molecule Agonists for Hypoxia Response Element Signaling Pathway (AID 914; active means well fitted activation curve with a large enough effect in the signal ratio, with a control signal flat, not every such curve was filed as active; the % refers to the signal ratio); details: ME-180 (cervical carcinoma) HRE-bla reporter, beta-lactamase ratio, CoCl2, 17 h; hits give high values
How it was run: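 qHTS titration; ME-180 HRE-bla cells; EC50 CoCl2 co-treatment, 17 h at 37 degrees Celsius; CCF4 dye, ex 405nm, em 460nm and 530nm; %Activity from ratio; AC50.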

C[N+]1(CCCCC[N+]2(C)CCCC2)CCCC1
outcome [1]: inactive
outcome [2]: inactive
outcome [3]: inactive
outcome [4]: inactive
Potency [5]: inactive
outcome [6]: inactive
outcome [7]: inactive

C[C@@H]1CN(CCCn2c3ccccc3c3ccccc32)C[C@H](C)N1
Potency [8]: 3.16 µM (active)

O=C(COc1ccc(Cl)cc1)N1CCN(Cc2ccc3c(c2)OCO3)CC1
Potency [8]: 5.01 µM (active)
outcome [1]: inactive
outcome [3]: inactive

OCc1ccccc1O
outcome [1]: inactive
outcome [3]: inactive

O=C1OCCN1/N=C/c1ccc([N+](=O)[O-])o1
outcome [1]: inactive
outcome [3]: inactive

CC(Cc1cccc(C(F)(F)F)c1)NCCOC(=O)c1ccccc1 (centres undefined)
outcome [1]: inactive
outcome [3]: inactive

CCCCC(CC)CN=C(N)NC(N)=NCCCCCCN=C(N)NC(N)=NCC(CC)CCCC (centres undefined)
outcome [1]: inactive
outcome [3]: inactive

CCOc1ccc(Cc2nccc3cc(OCC)c(OCC)cc23)cc1OCC
outcome [1]: inactive
outcome [3]: inactive

CCn1cc(C(=O)O)c(=O)c2cnc(N3CCCC3)nc21
outcome [1]: inactive
outcome [3]: inactive

CCOc1ccc2nc3cc(N)ccc3c(N)c2c1
outcome [1]: inactive
outcome [3]: inactive

CCN1CCN(c2cc3c(cc2F)c(=O)c(C(=O)O)cn3C2CC2)CC1
outcome [1]: inactive
outcome [3]: inactive

COc1ccc(CCN2CCC(Nc3nc4ccccc4n3Cc3ccc(F)cc3)CC2)cc1
outcome [1]: inactive
outcome [3]: inactive

Oc1ccc(Cl)c2cccnc12
outcome [1]: inactive
outcome [3]: inactive

CCCCOc1cc(C(=O)NCCN(CC)CC)c2ccccc2n1
outcome [1]: inactive
outcome [3]: inactive

C/C=C(/C(=C/C)c1ccc(O)cc1)c1ccc(O)cc1
outcome [1]: inactive
outcome [3]: inactive

CC(C)(Oc1ccc(Cl)cc1)C(=O)O
outcome [1]: inactive
outcome [3]: inactive

Cc1cc(=O)n(-c2ccccc2)n1C
outcome [1]: inactive
outcome [3]: inactive

Cc1ccc(C(=O)C(C)CN2CCCCC2)cc1 (centres undefined)
outcome [1]: inactive
outcome [3]: inactive

CC(=O)N(O)CCCCCNC(=O)CCC(=O)N(O)CCCCCNC(=O)CCC(=O)N(O)CCCCCN
outcome [1]: inactive
outcome [3]: inactive

CC(C)(C)CC(C)(C)c1ccc(O)c(Cc2ccc(Cl)cc2Cl)c1
outcome [1]: inactive
outcome [3]: inactive

c1ccc(-c2ccc(C(c3ccccc3)n3ccnc3)cc2)cc1 (centres undefined)
outcome [1]: inactive
outcome [3]: inactive

O=C1c2ccccc2C(=O)C1c1ccccc1
outcome [1]: inactive
outcome [3]: inactive

CC(=O)Nc1c(I)cc(I)c(C(=O)O)c1I
outcome [1]: inactive
outcome [3]: inactive

COc1ccc(C2C(=O)c3ccccc3C2=O)cc1
outcome [1]: inactive
outcome [3]: inactive

CCCCC1=NC2(CCCC2)C(=O)N1Cc1ccc(-c2ccccc2-c2nn[nH]n2)cc1
outcome [1]: inactive
outcome [3]: inactive

CN1CCN(C(c2ccccc2)c2ccccc2)CC1
outcome [1]: inactive
outcome [3]: inactive

CN(C)CC/C=C1\c2ccccc2Sc2ccc(Cl)cc21
outcome [1]: inactive
outcome [3]: inactive

CCN(CCCc1ccccc1)CCCc1ccccc1
outcome [1]: inactive
outcome [3]: inactive

CCCC(=O)Nc1ccc(OCC(O)CNC(C)C)c(C(C)=O)c1 (centres undefined)
outcome [1]: inactive
outcome [3]: inactive

COc1ccc(OC)c(C(O)CNC(=O)CN)c1 (centres undefined)
outcome [1]: inactive
outcome [3]: inactive

CCCCCCCCCCCCCCCCOP(=O)([O-])OCC[N+](C)(C)C
outcome [1]: inactive
outcome [3]: inactive

COc1cc(OC)cc(OC)c1
outcome [1]: inactive
outcome [3]: inactive

Cc1ccnc(NS(=O)(=O)c2ccc(N)cc2)n1
outcome [1]: inactive
outcome [3]: inactive

COc1c2occc2c(OC)c2c(=O)cc(C)oc12
outcome [1]: inactive
outcome [3]: inactive

CC(C)(C(=O)c1cccnc1)c1cccnc1
activation [9]: -12.9% (inactive)

From PubChem BioAssay (NCATS)
